Screening results deposited in PubChem BioAssay by several laboratories.
VHR inh abs = inhibitors of human VHR1 phosphatase (DUSP3) | P51452 | recombinant VHR phosphatase, pNPP absorbance | inhibition, % at 13.3 µM | hit rate 0.52% among 290,000; in the data active = inhibition above about 50%
Target sequence (P51452 whole entry, looked up): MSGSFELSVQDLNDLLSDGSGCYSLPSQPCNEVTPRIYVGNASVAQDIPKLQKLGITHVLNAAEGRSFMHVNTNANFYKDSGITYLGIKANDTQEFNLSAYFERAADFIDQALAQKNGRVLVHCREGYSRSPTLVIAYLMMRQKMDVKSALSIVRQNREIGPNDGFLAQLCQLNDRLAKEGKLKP
GDH-TPI counter = GDH-TPI coupled enzyme inhibition counter-screen; GDH-TPI coupled enzyme counterscreen, NADH absorbance; inhibition, % at 4.8 µM; hit rate 1.2% among 360,000; AID 588335
CCHF vOTU inh = CCHFV vOTU protease inhibition; Pep-AMC fluorescence; inhibition, % at 11.5 µM; hit rate 0.55% among 370,000; AID 651958
RecA splice inh = inhibitors of M. tuberculosis RecA intein splicing; P9WHJ3; cell-free RecA intein splicing, fluorescence; inhibition, % (concentration not given with the values); hit rate 0.75% among 290,000; AID 2221; in the data active = inhibition above about 30%
SARS 3CLpro inh = SARS-CoV 3CLpro protease inhibition. hit rate 0.14% among 290,000. AID 1706. inhibition, % at 6 µM. P0C6X7. recombinant SARS-CoV 3CLpro, quenched FRET peptide cleavage; in the data active = inhibition above about 12%
FBA Mtb inh = inhibits M. tuberculosis FBA enzyme | purified M. tuberculosis FBA, fluorescence read-out | inhibition, % at 1 µM | P9WQA3 | hit rate 2.3% among 360,000; in the data active = inhibition above about 27%
Target sequence (P9WQA3 whole entry, looked up): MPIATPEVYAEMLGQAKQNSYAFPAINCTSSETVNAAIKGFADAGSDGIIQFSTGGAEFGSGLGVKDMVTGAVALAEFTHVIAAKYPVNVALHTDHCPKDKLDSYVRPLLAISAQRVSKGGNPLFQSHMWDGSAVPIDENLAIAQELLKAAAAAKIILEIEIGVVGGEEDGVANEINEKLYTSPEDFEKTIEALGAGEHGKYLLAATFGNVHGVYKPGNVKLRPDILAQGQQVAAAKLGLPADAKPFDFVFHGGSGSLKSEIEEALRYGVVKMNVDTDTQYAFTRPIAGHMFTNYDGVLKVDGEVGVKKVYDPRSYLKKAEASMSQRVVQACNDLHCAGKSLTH
Large screens that a line does not name were inactive. Compounds with a hit are over-represented: about 4.7% of the library has one in this group of screens. Cut-off read from the data, not from the text of the source, unless noted: active = inhibition above about 30%; inactive = the rest.

O=C(O)c1ccc2c(c1)C(=O)N(c1cccc(-c3nc4ccccc4s3)c1)C2=O	VHR inh abs 122.6 (no result: RecA splice inh)
O=C(CCN1C(=O)S/C(=C\c2ccccc2)C1=O)Nc1ccc(O)cc1C(=O)O	GDH-TPI counter 38
O=S(=O)(c1ccccc1)N1N=C(c2ccccc2)CC1c1ccccc1F (stereo unspecified)	VHR inh abs 53.0
CC(=O)c1sc(NC(=O)C2COc3ccccc3O2)nc1C (stereo unspecified)	none
COc1ccc(/C=C/C(=O)Nc2cc(=O)n(C)c(=O)n2C)cc1	none
C[C@H](CO)N1C[C@H](C)[C@@H](CN(C)S(=O)(=O)c2ccc(-n3cccn3)cc2)OCc2cn(nn2)CCCC1=O	none (no result: VHR inh abs, RecA splice inh, SARS 3CLpro inh)
O=C(/C=C/c1cc(Br)ccc1O)c1ccco1	none
CN(C)S(=O)(=O)c1cccc(NC(=O)c2ccc(-n3cncn3)c([N+](=O)[O-])c2)c1	none (no result: VHR inh abs, SARS 3CLpro inh)
CCOc1cc(/C=N/N=C2/NC(=O)C(CC(=O)O)S2)ccc1OCc1ccc(Cl)cc1 (stereo unspecified)	GDH-TPI counter 31.9
Cc1cccc(NC(=O)c2cccc(S(=O)(=O)N(C)C3CCCCC3)c2)n1	none (no result: VHR inh abs, RecA splice inh, SARS 3CLpro inh)
Nc1ncc(-c2ccc([N+](=O)[O-])cc2)cn1	GDH-TPI counter 54.3
Clc1cccc(Cc2c(C3CCCCC3)nc3c4ccccc4ccn23)c1	none (no result: VHR inh abs, GDH-TPI counter, RecA splice inh, SARS 3CLpro inh, FBA Mtb inh)
COc1ccc(S[C@]2(C(=O)N(C)C)CC(=O)N(c3ccc(C#N)cc3)[C@@H]2c2ccc(OC)cc2)cc1	none (no result: VHR inh abs, GDH-TPI counter, RecA splice inh, SARS 3CLpro inh, FBA Mtb inh)
O=C1NC2(CCCCC2)N=C1c1ccc(Br)cc1	VHR inh abs 55
COc1cc2[nH]c(C(=O)Nc3ccc4c(c3)OCCO4)cc2c(OC)c1OC	none
C/C(=C\C(=O)c1ccccc1)NCc1ccc(F)cc1	GDH-TPI counter 31
COc1ccc(C(=O)Nc2ccnn2C2CCN(C3CCC3)CC2)cc1	VHR inh abs 52
O=C(COc1ccccc1F)c1ccc(O)cc1O	GDH-TPI counter 50.3
Cc1c(CC(=O)O)c(=O)oc2c(C)c(OCc3nn[nH]n3)ccc12	FBA Mtb inh 147.4
N#Cc1ncccc1CCc1cccc(Cl)c1	none (no result: VHR inh abs, SARS 3CLpro inh)
COc1ccc(CCNC(=O)COC(=O)c2ccc(C)s2)cc1	none (no result: VHR inh abs, RecA splice inh, SARS 3CLpro inh)
c1ccc(Sc2ncnc3ccccc23)cc1	RecA splice inh 40
Cc1cc(-c2ccccc2)nc2oc3c(c12)NC(=O)CN(c1ccccc1)C3=O	none
OCC1(CCc2ccccc2)CCN(C/C=C/c2ccccc2)CC1	VHR inh abs 55.5
COc1ccc(/C=N\n2nnc3ccccc32)cc1	GDH-TPI counter 51
OC(CNCC1CCCCC1)COc1ccccc1 (stereo unspecified)	VHR inh abs 51 (no result: RecA splice inh)
O=c1oc(-c2ccccc2)cc(Cl)c1Cl	RecA splice inh 47
O=C(CN1CCN(c2ccc(O)cc2)CC1)Nc1cc(S(=O)(=O)N2CCCC2)ccc1Cl	none
CCCCN1CCN(C(=O)c2cn(C(C)c3ccccc3)nn2)CC1 (stereo unspecified)	none (no result: VHR inh abs, GDH-TPI counter, RecA splice inh, SARS 3CLpro inh, FBA Mtb inh)
NC(=Nc1ccc(Br)cc1)c1ccccc1	VHR inh abs 51
CCN(CC)CCNc1nc(-c2ccco2)c2c(c1C#N)CC(C)(C)OC2	none
CCCc1nc2nc(C)c(NS(=O)(=O)c3ccc([N+](=O)[O-])cc3)c(=O)n2[nH]1	none (no result: RecA splice inh)
CCCCCCN1CCN(C2CN(Cc3ccccc3)S(=O)(=O)C2)CC1 (stereo unspecified)	none (no result: VHR inh abs, GDH-TPI counter, RecA splice inh, SARS 3CLpro inh)
COc1cccc(C(=O)Nc2nnc(-c3ccc(OC)cc3OC)s2)c1	none
COc1ccc(CN(CC(=O)NCc2ccccc2)C(=O)CCC(=O)Nc2cc(C)ccn2)cc1	VHR inh abs 52.0
CS(=O)(=O)c1ccc2nc(NC(=O)c3cc4ccccc4o3)sc2c1	GDH-TPI counter 47
C=CCN1C(=O)C2(c3ccccc31)C1CCCC=C1C(C#N)=C(N)C2(C#N)C#N (stereo unspecified)	GDH-TPI counter 30.6
CC(C)(C)c1ccc(-c2cc(NC(=O)Cc3c[nH]c4ccccc34)ccc2Nc2cccnc2)cc1	none (no result: VHR inh abs, GDH-TPI counter, RecA splice inh, SARS 3CLpro inh, FBA Mtb inh)
O=c1oc2c(CN3CCOCC3)c(O)ccc2c2c1CCCC2	FBA Mtb inh active
COC(=O)COc1c(/C=C\c2nc(O)c([N+](=O)[O-])c(=O)[nH]2)cccc1OC	GDH-TPI counter 32.2
CC(/C=N/NC(=O)Cc1cccs1)=C\c1ccco1	GDH-TPI counter 34
COc1ccc(/C=N/Nc2cc(C)nc(N)n2)cc1	GDH-TPI counter 35
CC1(C(=O)NC2CCCCC2)CCC(=O)N1C1CCN(Cc2ccccc2)CC1 (stereo unspecified)	none (no result: VHR inh abs, GDH-TPI counter, RecA splice inh, SARS 3CLpro inh)
CN1c2ccccc2C(O)=C(C(=S)Nc2ccc(F)c(Cl)c2)S1(=O)=O	GDH-TPI counter 31
Cc1cccc(Nc2ncc3c(n2)CC(c2ccco2)CC3=O)c1 (stereo unspecified)	none
CC(=O)Oc1ccccc1Cn1c(C)c(C(=O)N(C)Cc2ccc(F)cc2)sc1=O	none (no result: VHR inh abs, RecA splice inh, SARS 3CLpro inh)
CCOC(=O)C1CSCCS(=O)(=O)N1Cc1ccc(F)cc1 (stereo unspecified)	none (no result: VHR inh abs, GDH-TPI counter, RecA splice inh, SARS 3CLpro inh, FBA Mtb inh)
C=CCn1c(N)c(C(=O)NCCC2=CCCCC2)sc1=S	GDH-TPI counter 35.0
O=C(Nc1nc2cc3c(cc2s1)OCO3)c1ccco1	GDH-TPI counter 35
O=C(NC1CCOC1)c1cc(COc2cccc(C(F)(F)F)c2)on1 (stereo unspecified)	VHR inh abs 51.2
COc1ccccc1N1CCN(C2CCCN(C(=O)C3=NN(C)C(=O)CC3)C2)CC1 (stereo unspecified)	VHR inh abs 52.1
Cc1cc(N2CCCCC2)nc(N2CCCCC2)n1	none
Cc1c(C(=O)N2CCCCC2)sc(NC(=O)c2ccco2)c1C#N	GDH-TPI counter 40
Cc1ccc(NC(=O)CNc2ccc(Cl)c(Cl)c2)cc1S(=O)(=O)N(C)C	none
COc1ccccc1OCC(=O)Nc1ccc(-c2nnc(-c3ccco3)o2)cc1	none
COc1ccc(Cl)cc1N(CC(=O)Nc1ccccc1C(=O)N1CCCC1)S(C)(=O)=O	VHR inh abs 58
COC(=O)[C@]12C[C@H](CC(=O)N3CCC(c4ccccc4)CC3)C(=O)N(Cc3ccc(Cl)cc3Cl)C1=C[C@H](COCc1ccccc1)O[C@@H]2C	none (no result: VHR inh abs, GDH-TPI counter, RecA splice inh, SARS 3CLpro inh, FBA Mtb inh)
COc1ccc(CCNC(=O)c2ccccc2C(=O)NCCc2ccc(OC)cc2)cc1	none (no result: VHR inh abs, RecA splice inh, SARS 3CLpro inh)
CCOC(=O)[C@H]1[C@H]2COc3ccc(Br)cc3[C@@H]2N2C(=O)c3ccc(Cl)cc3NC(=O)[C@@]12C	none (no result: VHR inh abs, RecA splice inh, SARS 3CLpro inh)
O=C(COC(=O)c1ccco1)Nc1nc2ccc([N+](=O)[O-])cc2s1	GDH-TPI counter 33.8
COc1ccc2cc(C(=O)C3CCCN(C(=O)c4ccnn4C)C3)ccc2c1 (stereo unspecified)	FBA Mtb inh 155
O=C1/C(=C/c2cccnc2)SC(=S)N1NS(=O)(=O)c1ccccc1	GDH-TPI counter 34.0 (no result: VHR inh abs)
COc1ccccc1CCn1cnc(-c2ccc(OC)c(OC)c2)c1CC(C)C	none (no result: VHR inh abs, GDH-TPI counter, RecA splice inh, SARS 3CLpro inh, FBA Mtb inh)
Cc1cc(OCc2nn[nH]n2)c2c(C)c(CC(=O)O)c(=O)oc2c1	FBA Mtb inh active
CN(C)CCNC(=O)/C(=C/c1ccc(-c2ccc(Cl)cc2)o1)NC(=O)c1ccccc1	none
O=C1C2C(c3ccccc3)C=CC(c3ccccc3)C2C(=O)N1c1ccncc1 (stereo unspecified)	none
COc1ccccc1CNS(=O)(=O)c1c(C)cc(C)cc1C	none (no result: VHR inh abs, RecA splice inh, SARS 3CLpro inh)
CCN(C(=O)CN1C(=O)S/C(=C\c2cccc(OC)c2)C1=O)C1CCS(=O)(=O)C1 (stereo unspecified)	VHR inh abs 52
